# The supplement of paper PMC6555819
# Tested on: VDR:RXRa (NR concentration 270 nM, RXRa partner concentration 90 nM)
# Test: PBM binding z-score (relative to random genomic background probes); higher = stronger binding; sequences stand for … in GC…GCGATTGACAGCGTAGAATGAAGG
# Procedure: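 Protein-binding microarray (Agilent 4x180K custom design, double-stranded 60-nt probes: 5' GC cap, 34-nt variable region, 24-nt constant primer region; full probe sequence given). Purified or IVT nuclear receptor:RXRα heterodimers (3:1 NR:RXRα, mostly 270:90 nM) or homodimers were incubated for 1 h in PBS with 2% milk and no ligand, then detected with Alexa488 antibodies. Fluorescence from o1-orientation probes (~5 replicates averaged) was converted to z-scores against 500 random hg19 background probes. Variable regions are seed direct-repeat (DR0–DR5) sites, all their single-nucleotide variants and half-site ablations.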
row,Sequence,PBM binding z-score
1,CCGAGTAGGTTTCGAGGGGGCATTCAGTGCGAAT,3.65
2,CCGAGTAGGTTACGAGGGGGCGTTCAGTGCGAAT,4.72
3,ACTCGGAGGACAAAGGTGAGAGCTACGCCAGTGA,0.122
4,CCTTACGGGTCTCTCCAGGTTATAGCATCGGAGT,0.117
5,CCTACTGGGCCAAGGTCATTGCTCAGTCAAAGCA,3.19
6,AGAATGAGGTTAGCAAAGATCAGGGAAACGCTTG,0.322
7,CTCGAAAGGTCAGTTGAGGTGAGTATACGGATAA,4.7
8,CGAACTAGGTCAGAGCAGGACAGTGAAGGATGAT,0.711
9,CGAACTAGGTCACCAGAACAGTGAAGAGGTTGGA,1.86
10,CGTCCAAGGGCAATGCTAGGTCAGTGAAAGCATT,0.893
11,TGGCCTAGGTCATGGGCCAGTATACCACGCGAAC,1.62
12,CCTAGTTGGTCAGGAGGTCCCACACCGGATATGA,0.0687
13,CGAACTAGGACATCCAGGACAGTGAATACATTGA,-0.0982
14,ATATGTAGGTTACATGCGGGTCATTCAGGCTATG,3.78
15,CTATGAAGGTTAAGGGGGTCATTCAGTTTGAAAG,7.95
16,GCTAGTGGGTCAGTAAAAGGTCACACACCGGTCG,4.9
17,CAAACTAGGTCAAGAGGTCAAAGGCCGCTTCCCG,5.83
18,CCGACTGGGGCAAAGGTTACCATGCTCAGTACGA,1.64
19,GATACAGGGTCAGCTAGAGGTCAGAGTATGGAAA,6.14
20,CTTTACGGGTCAAGGTTATAGCACGGGTGGTACG,3.8

row,Sequence,PBM binding z-score
1,ATATGTAGGTTAGCTGGGGTCATTCCGACTAGGC,6.1
2,CCTTACGGGTCACTCTAGGTTATAGCATCGGAGT,3.67
3,ATATGTTGGTTAGGGTCATTCAGAAAGTAGGGAA,4.37
4,CAAAGTAGGTCACGAAAGGTCAAAGTCGAATGAC,6.82
5,TCTCGGAGGACACGAAGGTCAAAGCTTTCCAGAG,3.87
6,CGAACTAGGTCACCAGGAAAGTGAAGAGGTTGGA,1.66
7,CTATCTAGGTTAAGGGGGTCATTCAGTTTGAAAG,7.51
8,TAGCCTCGGTCATTCAGGGGCCAGTATAGAAAGC,0.169
9,CGAACTAAGTCATTGACAGGACAGTGAATAGTAA,-0.19
10,ATATGTACGTTAGGGTCATTCAGAAAGTAGGGAA,4.24
11,CGAACTAGGTCACTAGGACAGTGAAGAGGTTGGA,1.18
12,AGTGAAAGTTCAGGACGAGGTAACGTAAAGCACG,2.81
13,CTATGTAGGTTAAGGAGGTCATTCAGTTTGAAAG,6.83
14,CTATGTAGGTTAAGGGGATCATTCAGTTTGAAAG,2.59
15,ATATGTAGGTTAGCGGGGGTCATTCAGACTAGGC,6.4
16,CGAACTTGGTCAAAGGACAGTGAAAGGCGACGTA,-0.101
17,CCGAGTAGGTTACGAGGGTGCATTCAGTGCGAAT,4.73
18,TTACCAAGGTGAAAGGTCGTTGAGGCACGCCTTG,3.55
19,GCTGCTAGGTCAACTGATGGTCAGCTAGAGCTCG,1.5
20,CGAACTAGATCAAAGGACAGTGAAAGGCGACGTA,-0.333
